Compounds without any hit were thinned out: in the full panel of roughly 83,000, 20% have a hit.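 Compound tested at a single concentration for 48 hours in 96-well plates; a percent growth value below 10 was scored as active.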 A number with no mark means an inactive call. Calls of active or inactive are those of the source.
Columns and labels:
Experiment in all cases: NCI-60 one-dose screen, 48 h (100 = growth as untreated, 0 = no growth, -100 = all killed)
Details in all cases: 10 µM unless noted
NCI-H23 lung = system: NCI-H23 lung
NCI-H226 lung = system: NCI-H226 lung
NCI-H322M lung = system: NCI-H322M lung
HOP-62 NSCLC = system: HOP-62 NSCLC
NCI-H460 lung = system: NCI-H460 lung
HOP-92 NSCLC = system: HOP-92 NSCLC
NCI-H522 lung = system: NCI-H522 lung
A549/ATCC NSCLC = system: A549/ATCC NSCLC
786-0 renal = system: 786-0 renal
COLO 205 colon = system: COLO 205 colon
DU-145 prostate = system: DU-145 prostate
K-562 leukemia = system: K-562 leukemia
MALME-3M melanoma = system: MALME-3M melanoma
MDA-MB-231 breast = system: MDA-MB-231 breast
RXF 393 renal = system: RXF 393 renal
SF-268 CNS = system: SF-268 CNS
SF-295 CNS = system: SF-295 CNS
SF-539 CNS = system: SF-539 CNS
UACC-257 melanoma = system: UACC-257 melanoma
M14 melanoma = system: M14 melanoma

| SMILES | growth (NCI-H23 lung) | growth (NCI-H226 lung) [%] | growth (NCI-H322M lung) [%] | growth (HOP-62 NSCLC) [%] | growth (NCI-H460 lung) [%] | growth (HOP-92 NSCLC) [%] | growth (NCI-H522 lung) | growth (A549/ATCC NSCLC) [%] | growth (786-0 renal) [%] | growth (COLO 205 colon) | growth (DU-145 prostate) [%] | growth (K-562 leukemia) | growth (MALME-3M melanoma) | growth (MDA-MB-231 breast) | growth (RXF 393 renal) | growth (SF-268 CNS) | growth (SF-295 CNS) [%] | growth (SF-539 CNS) [%] | growth (UACC-257 melanoma) | growth (M14 melanoma) [%] |
| --- | --- | --- | --- | --- | --- | --- | --- | --- | --- | --- | --- | --- | --- | --- | --- | --- | --- | --- | --- | --- |
| O=S(=O)(NCCNc1cc(-c2cn(-c3ccccc3)nc2-c2cccc(O)c2)ccn1)c1ccc(Cl)cc1 | 36.6% | 45.9 | 56.8 | 51.4 | 26.3 | 33.8 | 32.3% | 31.1 | 12 | -48% (active) | 62.8 | 2.13% (active) | 34.5% | -2.86% (active) | 38% | 40.2% | 13.3 | 61.8 | – | – |
| CC(=O)OCCCCCCn1c2ccccc2c2c3c(c4c5ccccc5n(C)c4c21)C(=O)N(O)C3=O | 68% | 63.7 | 77.4 | 58.7 | 48.1 | 101 | 50.4% | 94.5 | 88 | 70.1% | 89.9 | 59.7% | 115% | 64.5% | 100% | 70.2% | 91.5 | 94.3 | – | – |
| Cc1cc(N=O)cc(C(C)(C)C)c1O | 97% | 85.8 | 95.6 | 90 | 101 | 73 | 90.2% | 73.5 | 103 | 92.3% | 103 | 98.2% | 88.4% | 95.1% | 105% | 100% | 99 | 103 | 75.1% | 92.2 |
| O=C(Nc1ccc(/C=C2\SC(=O)N(Cc3ccc(OC(F)(F)F)cc3)C2=O)cc1)c1ccc(Cl)c([N+](=O)[O-])c1 | 80.8% | 83.4 | 42.7 | 57.8 | 94.6 | 86.4 | 83% | 85 | 99.6 | 55.1% | 72.7 | 46.4% | 98.4% | 53.2% | 83.5% | 62.7% | 96.1 | 77.2 | 80.1% | – |
| O=c1[nH]ncc(Br)c1Br | -57% (active) | 112 | 94.7 | 90.2 | 65.9 | 62.3 | -41.3% (active) | 69.3 | 71.6 | 22.4% | 54.4 | 3.3% (active) | -7.27% (active) | 28.7% | -85.5% (active) | -18.3% (active) | 102 | 93.5 | -36.7% (active) | – |
| COc1ccc(OCC(CO)N2CCN(c3ccccc3)CC2)cc1 (configuration not stated) | 103% | 106 | 115 | 118 | 116 | 81.2 | 99.4% | 100 | 101 | 96.3% | 111 | 126% | 82.7% | 97% | 119% | 95.8% | 101 | 98.5 | 96.1% | – |
| Cc1cc(C)n(Cc2cc(C(C)(C)C)cc(C(C)(C)C)c2)c(=O)c1C#N | 101% | 93.3 | 92.5 | 96.3 | 93.9 | 86 | 83.9% | 98 | 93.5 | 110% | 103 | 88.1% | 82.4% | 82.5% | 101% | 94.8% | 85.9 | 90.8 | 102% | – |
| COC(=O)C(Cc1ccccc1)n1cc(COc2nc(Cl)nc(Nc3ccc(Cl)cc3)n2)nn1 (configuration not stated) | 92.5% | 99.8 | 95.3 | 95 | 101 | 105 | 88.2% | 102 | 98.9 | 117% | 81.5 | 90.6% | 89.4% | 94% | 101% | 97.8% | 101 | 97.4 | 94.7% | 91.5 |
